# Screens (PubChem BioAssay)
# The sample as a whole holds a higher share of hits than the screen did.
# Pf Dd2 inh: qHTS Primary assay for Inhibitors of Plasmodium falciparum Dd2 growth in vitro; P. falciparum Dd2 growth, SYBR Green, 72 h; Potency, µM (doses to about 28.9 µM), for the others: at the highest dose activity, negative = inhibition, most hits filed as inhibitors; 120,000 compounds, 4.3% hits; active = well fitted inhibition curve with a large enough effect;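 also: plate controls were DMSO vehicle for no effect and reference drug for full effect; nearly all actives have a fitted effect of over 65% in size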
#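 Readout: SYBR Green fluorescence, 485 nm excitation, 535 nm emission, after ~16 h lysis at 37C. Before that, Dd2-infected red cells (2.5% hematocrit) grew 72 h with compound, 29 uM top final concentration.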
# * hit, by the source's call; i = inactive; [ ] = remark or other dose. Potency is read from the fitted curve at half-maximal effect.
SMILES,Pf Dd2 inh
O=C(CCC[C@@H]1[C@H]2CCCN3CCC[C@@H](CN1C(=O)C1CCCC1)[C@@H]23)N1CCOCC1,-8.5%
CCOC(=O)c1cnc2c(C)cc(C)cc2c1Nc1ccccc1OCC,0.0%
CN1CCN(Cc2nc(C3(O)CCN(Cc4ccc(C(F)(F)F)cc4)CC3)cs2)CC1,i
CNC(=O)[C@@H]1C[C@@H](n2cc(CN(C)C(=O)Nc3ccccc3)nn2)CN1,1.3%
COc1ccccc1-n1c(=O)[nH]c2cccnc21,-16.5%[44.1 µM]
CCOC(=O)c1cc(-c2ccc(C)cc2)n(CC(=O)Nc2cc(C)ccc2C)c1C,2.6%
O=C1c2cnc(-c3ccc(F)cc3)nc2OCCN1Cc1ccc(F)cc1F,i
Cc1noc(C)c1-c1cc(-c2ccccc2C(F)(F)F)cn2cncc12,6.31µM*
CCCN(CCC)CCCNC(=O)C1CCCN(S(=O)(=O)c2cccc3nsnc23)C1 (stereo unspecified),-19.1%
CCCC1COCCN1C(=O)c1cccc(CC2CCNCC2)c1 (stereo unspecified),-2.2%
Cc1cccc(-n2c(SCC(=O)Nc3ccccc3Cl)nc3n[nH]c(C)c3c2=N)c1,i
O=c1c2c(CO)c(-c3ccccc3)nn2ccn1Cc1cccc(F)c1,i
CCN1CCN(C(=O)Cn2c(-c3cccs3)cc3ccccc32)CC1,-20.8%
O=[N+]([O-])c1cccc(-c2noc([C@@H]3Cc4nc[nH]c4CN3Cc3cccs3)n2)c1,-15.6%[44.1 µM]
CN1C(=O)c2cccn2CC1C(=O)NCc1cccc(F)c1 (stereo unspecified),-21.8%
CCCOc1ccccc1C(C)Nc1nc(-c2cccnc2)nc2c1CNC2 (stereo unspecified),11.2µM*
c1cnc2nc(-c3ccncc3)[nH]c2c1,-19.4%[44.1 µM]
COc1ccc(Cl)cc1NC(=O)c1c(NCc2cccnc2)sc2c1CCC(C)C2 (stereo unspecified),8.91µM*
CCc1cc(N2CCC(NCCc3cccc(Cl)c3)CC2)nc(C)n1,11.2µM*
Cc1ccc2nc(Cl)c3cc(C(=O)NC4CCCCCC4)sc3c2c1,-5.9%
COc1ccc(-c2ccc3c(c2)C(=O)N2CCN(C(=O)C4CCCCC4)C[C@@H]2C(=O)N3)cc1,i
O=C(NC1CCCCC1)N1CCC(OC2CCN(Cc3ccccc3)CC2)CC1,213.0%
COC(=O)[C@@H]1Cc2c([nH]c3ccccc23)[C@H]2C[C@@H](NCc3cccnc3)C[C@@H](c3ccc(F)c(F)c3)N21,-11.6%
COC(=O)c1c(NC(=O)COc2ccc(Cl)cc2C)sc2c1CCCCC2,19.0%
Cc1ccc(C(C)C)c(OCC(=O)Nc2cccc(-c3nc4ncccc4o3)c2)c1,-13.6%
SMILES,Pf Dd2 inh
CCOc1ccc(C(=O)N2CCCN(c3cc(-c4ccc(Cl)cc4)[nH]n3)CC2)cc1OCC,5.01µM*
Cc1cc(OCCn2cc(C(=O)c3ccco3)c3ccccc32)ccc1Cl,1.12µM*
COc1cc(OC)cc(C(=O)N2CCC3(CC2)N=C(c2ccccc2)NO3)c1,15.3%
CN1CCN(c2ccc3ncc(Nc4ccc5c(c4)OCCO5)n3n2)CC1,7.94µM*
CCc1nc2ccc(C(=O)N3CCN(c4ccccc4F)CC3)cc2nc1CC,2.82µM*
Cn1cc([C@@H](NC(=O)CCc2ccsc2)C2CC(O)C2)cn1 (stereo partly specified),-9.2%
C[C@H](NC(=O)C[C@@H]1c2nc(NC(=O)c3ccc(F)cc3)sc2C[C@@H]2[C@](C)(CO)[C@H](O)CC[C@]21C)c1ccccc1,2.51µM*
Cc1noc([C@@H]2CN(C(=O)Cc3c(F)cccc3Cl)C[C@H]2CO)n1,13.1%
CN(CC1CCOC1)C(=O)Nc1ccc(C(F)(F)F)cc1 (stereo unspecified),i[5.79 µM]
COc1ccc(S(=O)(=O)c2cn(Cc3ccccc3)c3cc(F)c(F)cc3c2=O)cc1,-24.3%
O=C(O)CCC(=O)N1Cc2ccccc2CC2(CCCN2CC2CCCCC2)C1 (stereo unspecified),-0.4%
CCNC(=O)N(C1CC1)C1CCOC2(CCN(C(=O)Cc3ccccc3)CC2)C1 (stereo unspecified),1.9%
COCCOc1ccc2c(n1)CCN(C(=O)c1ccccc1OC)C2,-12.4%
COC[C@@H]1CN(C(=O)Cc2cccc(OC)c2)C[C@H]1c1ccncc1,4.5%
COc1ccc(S(=O)(=O)N2CC[C@H](CNC(C)=O)[C@H](N(C)C)C2)cc1,-6.8%
CCc1ccc(NC(=O)c2ccc(Cn3nc(N4CCN(c5ccccc5)CC4)ccc3=O)o2)cc1,11.2µM*
CCCN1CCC2(CCN(C(=O)COC)CC2)Oc2ccccc21,-18.1%[44.1 µM]
CCNC(=O)O[C@@H]1CC[C@]2(C)C(CC[C@@H](O)[C@H]2CC(=O)NCc2ccc(F)cc2)[C@]1(C)CO (stereo partly specified),-5.3%
CN(Cc1cccc(C(F)(F)F)c1)[S+](=O)([O-])c1cccc(C(F)(F)F)c1,i
Cc1ccc(C(C)CCN2CCC(N3CCC(C(=O)NC4CC4)CC3)CC2)o1 (stereo unspecified),-13.0%
COc1ccc(-c2onc(C)c2C(=O)NCCc2ccc(F)cc2)cc1,6.6%
